Screening data as filed in PubChem.
Most compounds without a hit are left out; they make up all but 5.1% or so of the library.
ANO1 block: mouse TMEM16A channel inhibition, primary screen; AID 588511; normalized B-score (activity score, 25-100; higher = stronger inhibition) at 10 µM; Q8BHY3; HEK293 TMEM16A/YFP iodide influx fluorescence, ionomycin; 310,000 compounds, 1.2% hits;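 active = ratio plate-corrected score three or more library SD toward inhibition, starting fluorescence score within five deviations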;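 note: score derived from kinetic fluorescence span divided by baseline fluorescence per well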
Target sequence (Q8BHY3 whole entry, looked up): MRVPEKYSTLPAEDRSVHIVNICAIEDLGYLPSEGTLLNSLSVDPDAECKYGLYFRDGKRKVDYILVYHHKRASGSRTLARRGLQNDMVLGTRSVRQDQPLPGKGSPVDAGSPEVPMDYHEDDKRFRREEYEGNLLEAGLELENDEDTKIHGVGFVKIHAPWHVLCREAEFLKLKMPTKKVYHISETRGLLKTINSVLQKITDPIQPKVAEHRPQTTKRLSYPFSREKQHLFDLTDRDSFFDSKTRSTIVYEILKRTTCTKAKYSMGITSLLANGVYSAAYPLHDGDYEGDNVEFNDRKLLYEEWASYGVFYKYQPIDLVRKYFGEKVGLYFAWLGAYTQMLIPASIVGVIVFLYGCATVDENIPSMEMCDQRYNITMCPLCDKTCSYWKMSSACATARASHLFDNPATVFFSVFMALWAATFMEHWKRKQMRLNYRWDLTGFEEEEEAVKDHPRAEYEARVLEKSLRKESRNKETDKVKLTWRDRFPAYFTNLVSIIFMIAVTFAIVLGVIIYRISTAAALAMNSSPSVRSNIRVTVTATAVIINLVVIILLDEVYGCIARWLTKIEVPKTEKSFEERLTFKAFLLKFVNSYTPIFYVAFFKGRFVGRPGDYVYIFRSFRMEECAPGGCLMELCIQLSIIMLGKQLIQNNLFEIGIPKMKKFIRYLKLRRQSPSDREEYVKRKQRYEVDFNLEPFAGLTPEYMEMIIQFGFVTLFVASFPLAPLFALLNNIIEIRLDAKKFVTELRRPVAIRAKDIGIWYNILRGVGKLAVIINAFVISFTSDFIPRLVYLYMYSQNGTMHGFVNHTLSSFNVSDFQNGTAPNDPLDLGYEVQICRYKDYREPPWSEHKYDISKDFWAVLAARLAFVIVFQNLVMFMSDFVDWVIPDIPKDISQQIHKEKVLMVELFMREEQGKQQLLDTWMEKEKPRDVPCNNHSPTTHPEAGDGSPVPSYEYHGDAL
TMEM16A act: activates or potentiates the mouse TMEM16A chloride channel. Q8BHY3. HEK293 TMEM16A/YFP-H148Q/I152L, iodide quench fluorescence; stronger effect = lower value. B-score at 10 µM. 340,000 compounds, 0.3% hits;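 active = fluorescence-ratio B-score plate-corrected deviation score at least 3 library SD below zero, with starting fluorescence score within 5 deviations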;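 note: channel opened by trigger with iodide after compound preincubation; score built on the fluorescence ratio of max minus min over baseline; more negative score means more quench and so TMEM16A activation or potentiation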
MPTP inh: blocks calcium-induced mitochondrial swelling. isolated mouse mitochondria, Ca2+ swelling absorbance, 30 min. inhibition, % at 10 µM. 360,000 compounds, 1.4% hits. AID 602449;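 active = inhibition of 50% or more, scaled per plate between neutral and stimulator controls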;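 note: 0% = DMSO wells given calcium and 100% = 1 mM EGTA wells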
CRFBP-R2 agonist: agonists of human CRF-binding protein/CRF-R2 receptor complex; HEK293 CRF-R2/CRF-BP, calcium dye fluorescence (FLIPR); percent of saturating CRF peptide response; activation, % at 13.2 µM; 350,000 compounds, 0.46% hits; AID 588473;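 active = activation of at least 50%, plus an integration ratio under a set limit after plate pattern correction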;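 note: plate controls were neutral control wells without compound for no effect and CRF at EC100 for full effect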
GRIN3A LBD mod: NR3A (human) ligand-binding domain modulation | AID 1259313 | 340,000 compounds, 2.5% hits | Tm shift relative to glycine control, % at 25 µM | NR3A LBD differential scanning fluorimetry, Tm shift; 0% = protein alone, 100% = glycine-bound protein;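 active = melting temperature shift of at least 10% of the positive control shift, at one fixed dose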
CRFBP-R2 block: CRF-BP/CRF-R2 complex antagonism | HEK293 CRF-R2/CRF-BP, CRF-induced calcium fluorescence | inhibition, % at 11.8 µM | 350,000 compounds, 0.59% hits;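 active = inhibition of the ligand-induced calcium signal above about 50% at the single tested concentration, limit read from the data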
MPTP counter: mitochondrial membrane potential, counter-screen; 5,000 compounds, 78% hits; isolated mitochondria, Rhodamine 123 fluorescence; inhibition, % at 10 µM; shares compounds with MPTP inh; in the data active = inhibition above about 22%;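 note: 0% = DMSO vehicle and 100% = positive control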
An asterisk follows results filed as active; i = inactive; x = not tested or not shown.

SMILES | ANO1 block | TMEM16A act | MPTP inh | CRFBP-R2 agonist | GRIN3A LBD mod | CRFBP-R2 block | MPTP counter
Cc1ccc(S(=O)(=O)N2CCN(C(=O)COC(=O)c3cccc(Cl)c3)CC2)c(C)c1 | x | i | -1 | -1 | 1 | 3 | x
Cc1cc(C)c2nc(SCc3ccc([N+](=O)[O-])cc3)nc(C)c2c1 | i | i | 5 | 9 | 2 | -17 | x
CC(C)Cn1c(=O)c2ccccc2n2c(CCC(=O)O)nnc12 | i | i | 0 | -1 | 0 | -1 | x
CCN1C(=O)CS/C1=N\S(=O)(=O)c1ccc(Cl)cc1 | i | i | -1 | -1 | 1 | -1 | x
O=C(c1cccc(S(=O)(=O)N2CCN(c3ccc(F)cc3)CC2)c1)N1CCCC(C(F)(F)F)C1 (stereo unspecified) | 25* | i | 73* | 0 | 0 | -2 | 85*
CCOC(=O)c1csc(CCNC(=O)c2ccccc2)n1 | x | x | 0 | 0 | x | -14 | x
CC(=O)Nc1ccc(C(=O)CSc2nnc(-c3ccccc3F)n2CCc2ccccc2)cc1 | x | i | 0 | 0 | -2 | 1 | x
CC1=C(c2ccccc2)CCC1=O | i | i | 0 | -3 | 0 | 4 | x
CC(=O)c1c(C)[nH]c(C(=O)OCCCCN2C(=O)c3ccccc3C2=O)c1C | i | i | 103* | 0 | 3 | -37 | 91*
COc1ccc(S(=O)(=O)N2CCCCC2)cc1NC(=O)Cc1ccc(Br)cc1 | x | x | 1 | 3 | 0 | -2 | x
NC[C@@H]1O[C@H](C23CC4CC(CC(C4)C2)C3)Cc2c1ccc(O)c2O | i | i | 94* | 13 | -1 | -14 | -15
COc1cccc(-c2nc3ccccc3s2)c1 | i | i | -1 | 0 | 3 | 25 | x
CC1(c2ccc(OC(F)F)cc2)NC(=O)N(CC(=O)NC2CCCCC2)C1=O (stereo unspecified) | i | i | 0 | 4 | 2 | -11 | x
O=C(N/C(=C/c1ccc(F)cc1)C(=O)N1CCCCC1)c1ccco1 | i | i | 0 | -1 | 1 | -8 | x
O=C(/C=C/c1cccs1)c1ccc(NC(=O)c2cccc(Br)c2)cc1 | i | i | 54* | 2 | 27* | -27 | 62*
COCCN(Cc1nc(C(c2ccccc2)c2ccccc2)no1)C(C)C | i | i | 4 | -1 | -1 | 3 | x
O=C(Nc1ccc(Br)cc1)NC1CCCCCCC1 | i | i | 88* | 7 | 11* | -6 | 96*
O=c1[nH]c2cc3c(cc2cc1C(c1nnnn1C1CCCCC1)N1CCSCC1)OCCO3 (stereo unspecified) | i | i | 63* | 54* | -12 | -80 | -2
CCOc1ccc(C(C)NC(=S)NCc2ccc(Cl)cc2)cc1 (stereo unspecified) | i | i | 60* | 95* | 5 | -96 | 94*
COc1ccc(/C=C(\NC(=O)c2ccco2)C(=O)N2CCCCC2)cc1 | i | i | 1 | 0 | -3 | 5 | x
COc1ccc(S(=O)(=O)Nc2ccc(F)c(F)c2)cc1Cl | i | i | 6 | -1 | -3 | -14 | x
CCOC(=O)c1nccnc1C(=O)Nc1cccc(C(F)(F)F)c1 | i | i | -1 | 0 | 6 | 8 | x
Cc1ccc(NC(=O)C(C)N2C(=O)c3ccccc3C2=O)c(C)c1 (stereo unspecified) | i | i | -1 | 0 | 2 | 6 | x
Cc1cc(NC(=O)Nc2ccc(Cl)c(Cl)c2)n(-c2ccccc2)n1 | i | i | 86* | 2 | -1 | 15 | 87*
COc1ccccc1C(=O)NCCC(=O)N(C)Cc1ccc(C)o1 | i | i | -2 | 1 | 1 | 1 | x
SMILES | ANO1 block | TMEM16A act | MPTP inh | CRFBP-R2 agonist | GRIN3A LBD mod | CRFBP-R2 block | MPTP counter
CC(C)C[C@H]1CNC(=O)C(=O)N1CC1CCN(CCc2ccccc2)CC1 | x | x | -2 | x | x | x | x
COC(=O)c1cc(OC)c(OC)cc1NC(=S)Nc1cccc(Cl)c1 | i | i | 91* | 1 | 0 | -10 | 110*
CCC(CC)C(=O)Nc1cccc(S(=O)(=O)c2cccc(NC(=O)C(CC)CC)c2)c1 | i | i | 58* | 0 | 4 | -37 | 36*
Oc1c(C=C2N=c3ccccc3=N2)sc(=S)n1C1CCCC1 | i | i | 83* | 1 | -2 | -4 | 50*
CCc1cccc(NC(=O)Nc2ccc3c(c2)OCO3)c1 | i | i | 59* | -1 | 1 | 19 | 76*
C=CCn1c(SCN2C(=O)c3ccccc3C2=O)nc2ccc(Cl)cc2c1=O | i | i | 90* | 2 | -3 | -2 | 90*
CCCCCCCCN1C(=O)[C@H](CC(=O)NCc2cccc3ccccc23)C[C@@]2(C(=O)OCC)CCC=C12 | x | x | -1 | x | x | x | x
O=C(Nc1ccc(Cl)cc1Cl)NC1CCN(S(=O)(=O)c2ccc(F)cc2)CC1 | i | i | 96* | 6 | 21* | -4 | 89*
COC(=O)/C=C1\OCc2cc(OC)c(OC)cc21 | x | x | 1 | x | x | x | x
CSc1cccc(NC(=O)NCc2cccc(CNC(=O)Nc3cccc(SC)c3)c2)c1 | i | i | 68* | -2 | 16* | -4 | 63*
CCn1cc(C(=O)NCc2ccco2)c(=O)c2ccc(C)nc21 | i | i | 0 | 0 | -1 | -5 | x
CCOC(=O)C1(CCOC)CCN(Cc2ccncc2)CC1 | i | i | 0 | 0 | 1 | 2 | x
O=C(NC1CCCCC1)c1cc2ccccc2cc1O | i | i | 115* | -2 | -1 | 4 | 49*
Nc1ccn(CC(=O)N[C@H](CO)Cc2c[nH]c3ccccc23)c(=O)n1 | x | i | -1 | -1 | 4 | 5 | x
O=C(Nc1ccccc1F)c1ccc(CNS(=O)(=O)c2cccc(C(F)(F)F)c2)cc1 | i | i | 0 | 0 | 0 | 3 | x
CC(C)c1ccc(C2C3=C(CC(C)(C)CC3=O)NC3=C2C(=O)c2ccccc23)cc1 (stereo unspecified) | i | i | 84* | -1 | -18 | -26 | 61*
CC(C)(C)C1=CC(=O)C(=O)C(C(C)(C)C)=C1 | i | i | 80* | 1 | 5 | 14 | 4
CSc1nnc(C)c(/C=C/NOCc2ccc(Cl)cc2)n1 | i | i | 1 | 1 | -3 | 28 | x
Cc1ccc(N(CC(=O)Nc2ccc(F)c(Cl)c2)S(=O)(=O)c2c(C)noc2C)cc1 | i | i | 58* | 2 | 11* | -21 | 101*
